Where “and” joins values, the source holds several entries; their conditions need not be identical. Equal entries are not always repeated. Screen size: about 16,000 compounds; about 2,600 (16%) were called active. Another 20% or so got no clear call; they are omitted. The call rests on the fitted dose curve; in most records, active means well fitted curve in the direction sought with a large enough effect; inconclusive means small, poorly fitted or top-dose-only effect, or effect the other way; inactive means no such curve, though single readings can be large or run the other way. The list is a sample of the results.
Target: Cytochrome P450 2D6 (Homo sapiens) (UniProt P10635)
Experiment: Cytochrome panel assay with activity outcomes
Details: recombinant CYP, pro-luciferin dealkylation, luminescence, p450-cyp2d6; series mostly up to 57.1 µM; activity, negative = inhibition: at the top concentration
On the % scale 0 is the no-effect control and ±100 the full control effect.

Chain of Cytochrome P450 2D6 (Homo sapiens) (P10635 whole entry, looked up): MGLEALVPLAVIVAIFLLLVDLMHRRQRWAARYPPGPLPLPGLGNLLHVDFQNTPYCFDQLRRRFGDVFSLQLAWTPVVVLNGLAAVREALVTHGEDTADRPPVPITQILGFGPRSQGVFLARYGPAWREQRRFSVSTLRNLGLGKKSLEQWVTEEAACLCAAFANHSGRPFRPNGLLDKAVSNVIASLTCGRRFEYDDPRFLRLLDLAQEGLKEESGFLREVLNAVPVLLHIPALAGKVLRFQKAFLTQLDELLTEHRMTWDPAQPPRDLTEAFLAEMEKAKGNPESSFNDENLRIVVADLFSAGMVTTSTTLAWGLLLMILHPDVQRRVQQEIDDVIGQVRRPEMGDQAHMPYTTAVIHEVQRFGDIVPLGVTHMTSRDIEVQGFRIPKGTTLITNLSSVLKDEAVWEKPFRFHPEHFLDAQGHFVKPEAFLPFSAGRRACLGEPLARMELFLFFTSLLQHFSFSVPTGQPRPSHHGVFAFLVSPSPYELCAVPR

activity, negative = inhibition, inactive:
COc1ccc(C2CC(C(F)(F)F)n3nc(C(=O)N(C)Cc4cn(C)nc4C)c(Cl)c3N2)cc1 (configuration not stated) -6.09%
CCCOc1ccc(CSC(CC(=O)O)C(=O)O)cc1 (configuration not stated) 7.86%
Cc1ccc2cc(C(=O)O)c(C)nc2c1 14.1%
COc1ccc(C[C@@H]2c3cc(OC)c(OC)cc3CC[N@+]2(C)CCC(=O)OCCCCCOC(=O)CC[N@@+]2(C)CCc3cc(OC)c(OC)cc3[C@H]2Cc2ccc(OC)c(OC)c2)cc1OC -15.6% [at 25.6 µM]
CCn1c(SCc2ccc(C)cc2)nnc1-c1nn(-c2ccccc2)ccc1=O -12.7%
COCCn1c(=O)c(-c2cn(C)c3ccccc23)nc2cnc(OCc3ccccc3)nc21 -5.75%
CC(=O)c1cc(C)ccc1OC(=O)CCN1C(=O)C2C3c4ccccc4C(c4ccccc43)C2C1=O (configuration not stated) -6.66%
COC(=O)c1cc(OC)c(OC)cc1NC(=S)N1CCCCC1 19.7%
C#CCCCO/N=C1/C[C@@H](O)[C@@H](O)[C@@H]2[C@@H]3C(=O)N(C[C@@H]4CCCO4)C(=O)[C@H]3CC[C@H]12 -7.06% [at 11.4 µM]
Cc1cc(CC(=O)O)n(C)c1C(=O)c1ccc(Cl)cc1 -4.31% [at 25.6 µM]
Cc1cc(C)n(-c2ccc(F)cc2)c(=O)c1C(=O)O 5.5%
CCCC[S@@](=N)(=O)CC[C@@H](N)C(=O)O 9.89%
Cc1cc(C)c(-c2cc([C@H](C)O/N=C\[C@@H](C)[C@H](OCc3ccccc3)C(C)C)on2)c(C)c1 -7.16% [at 11.4 µM]
COc1ccccc1CNC(=O)CCN1C(=O)COc2ccc(C)cc21 -7.37%
CCOc1ccc(C(C)=O)cc1N1C(=O)C2C(C1=O)C1C=CC2C12CC2 (configuration not stated) -12.3%
CCNc1ncc2nc(-c3ccc(OC)cc3)c(=O)n(-c3ccc(OC)cc3)c2n1 6.13%
CC(=O)N(/N=C1\Sc2ccccc2C1=O)c1ccccc1C 14.4%
Cc1ccccc1NC(=O)Cn1cnc2c1c(=O)n(C)c(=O)n2C -9.07%
CCSc1nnc(NC(=O)COc2ccc3ccccc3c2)s1 -5.34%
COc1ccc(OC)c2c(=S)c3ccccc3[nH]c12 7.78%
O=C(NNS(=O)(=O)c1cc(Cl)cc(Cl)c1)c1sccc1-n1cccc1 -28.4%
COc1ccc(-n2nc(C(=O)NCC(=O)Nc3ccccn3)c3ccccc3c2=O)cc1 -12.4%
Cc1cnn(-c2ccc3nnc(-c4ccc(Cl)cc4)n3n2)c1 -4.72%
O=C(NCc1ccccc1)C(c1ccc(F)cc1)N(Cc1ccco1)C(=O)c1ccccn1 (configuration not stated) -23.4%
CC(N)=O -3.9%
Cc1ccc(C)c(Cn2c(C(=O)OC(C)C)cc3c2ccn3C)c1 -10.6%
COc1ccc(C(=O)Nc2cccc(/C(C)=N/NC(=O)c3ccc([N+](=O)[O-])cc3)c2)cc1OC -12%
Cc1ccc(OCC(=O)Nc2ccccc2N2CCOCC2)c(C)c1 -28.3%
C=CCn1cc(/C=N\NC(=O)c2cc3c(ccc4ccccc43)o2)c2ccccc21 -19.7%
Fc1ccc2c(c1)C1C=CCC1C(c1cc3c(cc1Br)OCO3)N2 (configuration not stated) -28.2%
COc1cccc(Nc2ncc3nc(-c4cccs4)c(=O)n(CCC#N)c3n2)c1 -4.4%
CC(=O)c1ccc(NC(=O)C2(c3ccccc3)CCOCC2)cc1 -8.6%
CCCn1cnc2c1c(=O)n(CCCCC(C)=O)c(=O)n2C 5.76%
O=C(Nc1nnc(C2CC2)s1)c1ccc(S(=O)(=O)c2ccccc2)cc1 -9.23%
COc1ccc(OC)c(N(CC(=O)N2CCc3ccccc3C2)S(C)(=O)=O)c1 11.7%
CN(C)CCCNc1c(C(=O)O)cnc2c1cnn2C 6.96%
Cn1c(=O)n(-c2cccc(Cl)c2)c(=O)c2c3c(sc21)COC(C)(C)C3 6.87%
CC(=O)N1CCC2(CCCN(C(=O)Nc3cccc(F)c3)C2)CC1 -3.24%
C[C@@]12CCC(=O)C=C1CC[C@@H]1[C@@H]2[C@H](O)C[C@]2(C)[C@@H]1CC[C@]2(O)C(=O)COC(=O)CCC(=O)O 1.71%
CN1CCCC1CCNC1C2CC3CC(C2)CC1C3 (configuration not stated) -4.6%
O=C(O)CS(=O)c1ccc2c3c(cccc13)C(=O)c1ccccc1-2 (configuration not stated) 21.8% [at 11.4 µM]
CCn1ncc(C(=O)Nc2cc(C)on2)c1C -2.48%
Cc1noc(C)c1C(=O)N1CCC[C@@]2(CCN(Cc3cc(C(F)(F)F)cc(C(F)(F)F)c3)C2)C1 18.8%
CC12CS(=O)(=O)CC1SC(=S)N2c1ccccn1 (configuration not stated) -5.58%
O=C1C[C@@H](O)[C@@H](O)[C@H]2[C@@H]3C(=O)N(Cc4ccccc4)C(=O)[C@@H]3CC[C@H]12 -0.874% [at 11.4 µM] and 9.9% [at 11.4 µM]
CC1CCN(C(=S)c2ccc(O)cc2)CC1 -3.59%
CCOC(=O)c1cnc2cc(-c3ccc(C)cc3)nn2c1-c1ccccc1 2.65%
C[C@@]12CCC(=O)C=C1CC[C@H]1[C@@H]2[C@@H](O)C[C@]2(C)[C@@H]1CC[C@@]2(O)C(=O)CO 17% [at 11.4 µM]
COc1ccccc1C(=O)Nc1cc2c(ccc3ccccc32)oc1=O -3.7%
O=C(CSc1ccc(Cl)cc1)Nc1ccc(N2CCN(C(=O)c3ccc(Cl)cc3)CC2)cc1 -21.1%
Cn1cc(/C=C2/SC(=O)N(CC(=O)Nc3ccc4c(c3)OCO4)C2=O)c2ccccc21 -6.65%
CCCCCC(=O)N1CC2(CC(c3cccc(NC(=O)c4ccccc4)c3)=NO2)C[C@@H]1C(N)=O (some centres not stated) 11.3%
Cc1ccc(-c2ccc(/C=N/N3C(=O)C4C5C=CC(C6CC56)C4C3=O)o2)c([N+](=O)[O-])c1 (configuration not stated) -12%
CS(=O)(=O)N1CCN(c2ccc(C(=O)NC3C4CC5CC(C4)CC3C5)cc2[N+](=O)[O-])CC1 (configuration not stated) -10%
CC(C)NC(=O)N1CCCC2(CCN(C(=O)c3cccn3C)CC2)C1 -1.09%
COc1ncc2nc(-c3cn(C)c4ccccc34)c(=O)n(Cc3ccc(F)cc3)c2n1 -5.48%
Cc1ccccc1N1C(=O)c2cc(S(N)(=O)=O)c(Cl)cc2N[C@H]1C 5.14% [at 25.6 µM]
Cn1c(=O)c2cn(-c3ccccc3)cc2n(C)c1=O -12.6%
CCOC(=O)NC(NC(=O)OCC)C(=O)c1ccc(F)cc1 3.08%
Cc1sc2nc(C3CC3)nc(SCC(=O)N3CC(=O)Nc4ccccc43)c2c1C -27.5%
Cc1ccc(-n2ncc(N(C)C)c(Cl)c2=O)cc1 -14.8%
O=C(O)c1ccccc1N/N=C\c1ccnc2ccccc12 -29.2%
Cc1nc2ncnn2c(C)c1CCC(=O)NCc1ccccc1 -10.6%
CCOC(=O)CSc1nc2c(cnn2-c2ccc(C)cc2)c(=O)[nH]1 7.23%
Cc1cc(NC(=O)CSc2ccc3nnc(-c4ccc(F)cc4)n3n2)no1 -8.11%
COCCn1c(=O)c(-c2ccc(OC)cc2)nc2cnc(N3CCOCC3)nc21 8.27%
O=C(NC(=S)NNC(=O)c1cccs1)c1ccco1 -0.979%
O=C(NC1CCCC1)C1CC(c2ccc(F)cc2)=NO1 (configuration not stated) 10.7%
CCC(C)C(NS(=O)(=O)c1ccc(C)cc1)C(=O)Oc1ccc2c3c(c(=O)oc2c1)CCC3 (configuration not stated) -13.9%
COc1cc(C(=O)Nc2ccc(-c3nnc(-c4ccco4)o3)cc2)cc(OC)c1OC 12.8%
CCn1c(C)nc2cc(S(=O)(=O)C(F)F)ccc21 -10.5%
Cc1nc2cnc(N(C)C)nc2n(C)c1=O -12.7%
CSc1ccccc1N1CCN(C(=O)Nc2ccc3c(c2)NC(=O)CO3)CC1 7.94%
O=C(OC1CCN(c2ncc(C(F)(F)F)cc2Cl)CC1)c1cccc(C(F)(F)F)c1 -3.01%
CN(C)CCNC(=O)c1cc(Br)ccc1Cl -18.4%
N/C(=N\OC(=O)Cc1ccc(-c2ccccc2)cc1)c1cccc([N+](=O)[O-])c1 -0.456%
O=C(CN1C(=O)NC2(CCCC2)C1=O)NCCC1=CCCCC1 5.39%
CC1(C)C2([N+](=O)[O-])CN3CC1([N+](=O)[O-])CN(C2)C3c1ccccc1 (configuration not stated) 15.6%
O=C(O)c1cccc(OCCO)c1 5.58% [at 11.4 µM]

AC50, active:
COc1ccccc1-c1nc(NCc2cccs2)c2ccccc2n1 1 µM
CN(C)c1ccc(-c2cncnc2NCCc2cnc[nH]2)cc1 5.01 µM
O=S(=O)(N/N=C\c1cccn1-c1ccccc1)c1ccc2ccccc2c1 5.01 µM
Cc1[nH]nc(-c2ccc(OCc3cnn(-c4ccccc4)c3)cc2O)c1Oc1ccc(F)cc1 7.08 µM
Oc1cc2c(cc1O)CN(C(=S)NCCc1ccc(Cl)cc1)CCC2 12.6 µM
S[C@@H]1CCCN(Cc2ccccc2)C1 0.794 µM
O=C(c1ccco1)N1CCC2(CC1)CCN(C(c1ccccc1)c1ccccc1)CC2 5.01 µM
CN1[C@H](CC(=O)c2ccccc2)CCC[C@H]1C[C@H](O)c1ccccc1 25.1 µM
Cc1cccc(CNc2ncncc2-c2ccccc2Cl)c1 2 µM
CCCCCCCCCCCC1=C(O)C(=O)C=C(O)C1=O 2 µM
COc1ccc2c(c1OC)C(=O)OC2[C@H]1c2c(cc3c(c2OC)OCO3)CCN1C (some centres not stated) 10 µM
c1cncc(-c2nccc(NCc3cccs3)n2)c1 0.631 µM
COC(=O)N1CCC2(CCCN(C(c3ccccc3)c3ccccc3)C2)CC1 10 µM
Clc1ccc(C(c2nnnn2C2CCCC2)N2CCN(Cc3ccncc3)CC2)cc1 (configuration not stated) 1.26 µM
NC(N)=NCc1cccc(I)c1 15.8 µM
COc1ccccc1CNc1nc(-c2ccc(N(C)C)cc2)nc2ccccc12 10 µM
O=[N+]([O-])c1ccc2nc(-c3ccccc3)n(OCc3ccc(Cl)cc3)c2c1 6.31 µM
COCCCCC(=NOCCN)c1ccc(C(F)(F)F)cc1 3.98 µM
O=C(NCCc1cccs1)C1CC(c2c(Cl)cccc2Cl)=NO1 (configuration not stated) 5.01 µM
CC(=O)OC[C@@H]1O[C@H](C/C=N\O[C@@H](C)CN2CCCCc3nc(C)c(C)cc32)C=C[C@@H]1OC(C)=O 3.16 µM
Cc1cc(NC(=O)C2CCCCC2)nc2c1c(=O)oc1ccccc12 20 µM
CCOC(=O)CNc1c(-c2ccccc2)nc2ccc(Cl)cn12 7.94 µM

AC50, inactive:
C[C@H](NC(=O)Cn1cncn1)c1ccccc1
